Hit rate of the full screen: of about 2,200 compounds, about 480 (22%) were called active. Only a sample is shown. Potency and affinity values are given separately. A number with no mark means an inactive call. No rule for the calls is given here.
assay: S. Typhimurium GFP fluorescence dose response in modified counterscreen for PhoP regulon inhibitor project (AID 1981); conditions: 4 h; series mostly up to 150 µM; inhibition: at the top concentration;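 also: 0% = induced DMSO wells and 100% = uninduced wells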

| Structure (SMILES) | inhibition [%] |
| --- | --- |
| Cc1ccc2[nH]c3c(=O)n(CCc4cnc[nH]4)cnc3c2c1 | 4.47 |
| c1ccc(-n2cnc3cc(NCc4ccncc4)ccc32)cc1 | 0.09 |
| Cc1[nH]c2ccccc2c1C1=CCNCC1 | 3.1 |
| CCOC(=O)C1CCCN(C(=O)c2sc3nc(C)nc(N4CCOCC4)c3c2C)C1 (stereo unspecified) | -11.8 |
| Cc1cc(C(=O)COC(=O)CNC(=O)c2ccco2)c(C)n1Cc1ccco1 | -20 |
| CN(C)c1ccc(/C=N/c2cc(-c3ccccc3)nn2-c2ccccc2)cc1 | -16.3 |
| Cc1ccc(N2C(=O)CC(n3ccnc3)C2=O)cc1C (stereo unspecified) | 3.87 |
| Cc1cc(NC(=O)c2cnn3cccnc23)no1 | 5.39 |
| COc1ccc(-c2cc(C(=O)Nc3cc(C)n(Cc4ccc(Cl)cc4)n3)no2)cc1OC | 3.32 |
| O=C(NCCSCc1ccccc1)c1ccc(F)cc1 | -11.2 |
| COC(=O)CN1C(c2ccc(OC)cc2)=Nc2ccc(Cl)cc2C1c1ccccc1 (stereo unspecified) | -9.48 |
| Cc1ccc(-c2cc(C(=O)Nc3nccs3)c3ccccc3n2)o1 | 37.3 |
| Nc1nc(N2CCN(C/C=C/c3ccccc3)CC2)nc2ccccc12 | -3.63 |
| O=C(O)CCC(=O)NCC1OCCc2ccccc21 (stereo unspecified) | 3.15 |
| Cc1cc(/C=N\NC(=O)c2cccs2)c(C)n1-c1ccc2ncccc2c1 | 19.8 |
| Cc1nc2ccccn2c1C(=O)N/N=C/c1ccccc1[N+](=O)[O-] | -3.37 |
| COc1c(/C=N/Nc2nc(N3CCCCC3)nc(N3CCCCC3)n2)cccc1[N+](=O)[O-] | -6.83 |
| COC(=O)c1cn(C(=O)c2cccs2)c2ccccc12 | -2.01 |
| CCOC(=O)C(NC(=O)CC)(Nc1ccc(C(O)(C(=O)OCC)C(F)(F)F)cc1C)C(F)(F)F (stereo unspecified) | -14.8 |
| CN(C(=O)c1ccc2c(c1)OCO2)C1(C(=O)NC2CCCCC2)CCCCC1 | -4.9 |
| O=C(CSc1nnc(Cc2ccccc2)o1)NCCc1ccccc1 | -16.5 |
| Cc1ccc(CNc2oc(-c3cccs3)nc2C#N)cc1 | -4.93 |
| COc1cccc2[nH]c3c(N4CCC(C)CC4)ncnc3c12 | -13.9 |
| NCCCC[C@H]1CN=C(N)N1CCC12CC3CC(CC(C3)C1)C2 | 18.9 |

| Structure (SMILES) | inhibition [%] |
| --- | --- |
| COCC(=O)N=Nc1c(O)[nH]c2ccccc12 | -15.3 |
| C(=N\N1CCN(C2c3ccccc3-c3ccccc32)CC1)/c1cccs1 | 1.11 |
| Cc1ccc(C(=O)Oc2ccc(C(=O)COC(=O)c3cnccn3)cc2)cc1 | -14 |
| O=[N+]([O-])c1ccc(CNC2CCCc3ccccc32)cc1 (stereo unspecified) | 20.9 |
| COc1cc(C2Nc3cccc4cccc(c34)N2)cc(OC)c1O | -22.2 |
| CCOC(=O)CCCc1c[nH]c2ccccc12 | -4.56 |
| COc1ccc(-n2c(C)cc(C(=O)Cn3nc(C(=O)O)c4ccccc4c3=O)c2C)cc1 | -19.3 |
| NNc1nc2c(-c3cccc(C(F)(F)F)c3)nnn2c2ccccc12 | 17.3 |
| O=C(Nc1ccc(Br)cc1)c1ccc(F)c(S(=O)(=O)NCc2cccs2)c1 | -7.31 |
| Cc1cc(C)cc(CC(Cc2nc3ccccc3[nH]2)c2nc3ccccc3[nH]2)c1 (stereo unspecified) | -0.97 |
| O=C(/C=C/c1ccco1)NC(=S)Nc1ccc(N2CCCC2)cc1 | 3.26 |
| Cc1cc2ncn(C3CC(=O)N(Cc4ccc(N5CCCC5=O)cc4)C3=O)c2cc1C (stereo unspecified) | -11.8 |
| O=C(NC(=Nc1ccccc1)N1CCOCC1)Nc1ccccc1 | -10.8 |
| Cc1ccc(NC(=O)NCC2CCN(Cc3cccc(Cl)c3)CC2)cc1Cl | 15 |
| Cc1ccc(NC(=O)c2cc(S(=O)(=O)N3CCC4(CC3)OCCO4)ccc2F)cc1 | -7.76 |
| COc1ccc(-c2cc(-c3ccc(OC)c(OC)c3)n[nH]2)c(O)c1 | 13.4 |
| COc1ccc(-c2ccc(C#N)c(SCC(=O)NCCc3ccccc3)n2)cc1OC | 4.81 |
| Cc1cc(C)n2c(SCC(=O)NCc3ccco3)nnc2n1 | -0.83 |
| COc1ccc(C2COC(=O)C2=N)c(NC(=O)c2ccc(Cl)cc2)c1 (stereo unspecified) | -2.01 |
| Cc1ccc(C(=O)C2COC(=O)C2)cc1 (stereo unspecified) | 17.3 |
| COc1ccc(OC)c(C(C(=O)NCc2ccco2)N(C(=O)Cn2nnc3ccccc32)C(C)C)c1 (stereo unspecified) | 7.56 |
| Cc1ccc(NC(=O)COc2ncnc3c(Cl)cc(Cl)cc23)cc1[N+](=O)[O-] | -16.4 |
| O=C(NCc1cccnc1)c1ccc(Cl)cc1[N+](=O)[O-] | 0.21 |
| Cc1ccc(C)c(NC(=S)NCCSc2ccc(Cl)cc2)c1 | -11.1 |

| Structure (SMILES) | inhibition [%] |
| --- | --- |
| O=C1c2cccc(OCC(=O)N3N=C(c4cccs4)CC3c3ccc(F)cc3)c2CCN1Cc1cccnc1 (stereo unspecified) | 13.8 |
| Cc1ccc(NS(=O)(=O)c2ccc(N3C(=O)CCC3=O)cc2)cc1 | -4.31 |
| CCOc1ccc(NC(=O)Nc2cccs2)cc1 | 6.84 |
| CC(C)CCNC(=O)C12CN(Cc3ccccc3)CC1C(c1cccc([N+](=O)[O-])c1)=NO2 (stereo unspecified) | -8.23 |
| O=C(Nc1cc(C(F)(F)F)ccc1Cl)C(NCc1ccccc1)c1ccccc1 (stereo unspecified) | -8.13 |
| Cc1oc(CC(C)C)c(CN)c1C(=O)O | 12.2 |
| CCOC(=O)C1=C(C)NC(=O)NC1c1c(OCC(=O)N2CCCCC2)ccc2ccccc12 (stereo unspecified) | -15.9 |
| COc1ccc(C2=NOC(C(=O)Nc3ccc(C)cc3)C2)cc1OC (stereo unspecified) | 0.99 |
| Cc1cc([N+](=O)[O-])cc2ncccc12 | 12.3 |
| C=CCn1c(SCCOc2ccc(OC)cc2)nnc1C(C)NC(=O)c1ccc(OC)cc1 (stereo unspecified) | -2.1 |
| COc1ccc(-n2c(CNc3ccc(C)cc3)nnc2SCc2ccccc2)cc1 | -15.6 |
| Cc1ccc2nc(SCC(=O)c3c(C)[nH]c4ccccc34)[nH]c2c1 | 1.78 |
| CCOC(=O)c1c(-c2ccc(C)o2)csc1N | -4.43 |
| CCOC(=O)c1ccccc1C(=O)N1CCOCCOCCOCC1 | 4.51 |
| O=C1N2CCCc3cccc(c32)C12Nc1ccccc1S2 (stereo unspecified) | -10.7 |
| N/C(=N\OC(=O)c1cccs1)C1(c2ccc(Cl)cc2Cl)CC1 | -5.97 |
| Nc1c(C(=O)Nc2ccc(F)cc2)sc2nc(-c3ccco3)ccc12 | 6.83 |
| CCOc1ccc(N/C=C/C(=O)c2ccc(OC)cc2)c([N+](=O)[O-])c1 | -20 |
| CCCCOC(=O)CSc1nc2c(c(=O)[nH]c(=O)n2C)n1C/C=C(\C)Cl | -16 |
| CCCCCCOC(=O)Sc1nc2ccccc2o1 | -4.37 |
| O=S1(=O)C=CC(Nc2ccccc2)C1 (stereo unspecified) | 19 |
| C=CCNC(=O)C(=O)NN=C1CCN(C)CC1 | -15.8 |
| COc1cccc(C(=O)Oc2c(CN3CCOCC3)cc(Cl)c3cccnc23)c1 | 14.8 |
